# Data as given in PubChem BioAssay AID1209 (Sanford-Burnham Center for Chemical Genomics, 2008).
# About 810 (0.43%) of roughly 190,000 compounds were called active. This is one part of a sample in which actives are shown more often than they occur. A number with no mark means an inactive call. Rule as the data show it: active = inhibition above about 50%; inactive = the rest.
# Target: Mannose-6-phosphate isomerase (Homo sapiens) (UniProt P34949)
# Assay: inhibitors of human PMI, primary screen, biochemical, fluorescence intensity, coupled assay (AID 1209);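 also: plate controls were DMSO vehicle for no effect and wells lacking substrate for full effect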
# Conditions: purified PMI enzyme, at 20 µM, active compounds read high
# Sequence of Mannose-6-phosphate isomerase (Homo sapiens) (P34949 whole entry, looked up): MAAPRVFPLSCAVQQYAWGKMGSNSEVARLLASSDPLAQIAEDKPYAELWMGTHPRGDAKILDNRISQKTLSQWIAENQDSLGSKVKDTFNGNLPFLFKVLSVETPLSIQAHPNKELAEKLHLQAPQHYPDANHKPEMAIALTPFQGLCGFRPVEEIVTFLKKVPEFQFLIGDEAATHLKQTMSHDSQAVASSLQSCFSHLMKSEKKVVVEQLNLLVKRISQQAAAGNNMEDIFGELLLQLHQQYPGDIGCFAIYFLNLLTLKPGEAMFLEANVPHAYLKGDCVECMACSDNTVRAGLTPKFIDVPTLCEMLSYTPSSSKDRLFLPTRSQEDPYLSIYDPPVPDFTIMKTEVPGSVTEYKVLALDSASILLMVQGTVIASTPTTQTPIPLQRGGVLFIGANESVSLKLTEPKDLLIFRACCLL
row,Structure (SMILES),inhibition
1,CN(C)C(=O)OCc1n(C)cc[n+]1C,-9.3%
2,C=CCOC(=O)C1=C(C)OC(N)=C(C#N)[C@@]12C(=O)N(CC(N)=O)c1ccccc12,-6.8%
3,CCN(CC)c1ccc(N=Cc2c(O)n(CCc3ccc(OC)c(OC)c3)c(=O)[nH]c2=O)cc1,50% (active)
4,CCN(CC)P(c1n(C)cc[n+]1C)N(CC)CC,54.3% (active)
5,Oc1ccc(/C=N/NP(=S)(c2ccccc2)c2ccccc2)cc1,14.9%
6,CC12CCC3C(CCC4C/C(=N/O)CCC43C)C1CCC2O (configuration not stated),2.7%
7,CCOC(=O)c1c(C)n(Cc2ccccc2)c2ccc(OCC(O)Cn3nc(C)nc3C)cc12 (configuration not stated),15.7%
8,Cc1cc(C=C2C(=O)N(C)C(=O)N(C)C2=O)c(C)n1-c1ccccc1,-25.1%
9,Cc1cc(=O)[nH]c(SCc2nc3ccccc3c(=O)n2-c2ccccc2C)n1,0.9%
10,O=C1C(=O)c2ccccc2-c2ccccc21,25.8%
11,COc1cc(CN2CC3CC(C2)c2cccc(=O)n2C3)cc(OC)c1OC (configuration not stated),-1.2%
12,CSCCC(N=Cc1c(O)n(-c2ccc(F)cc2)c(=O)[nH]c1=O)C(=O)OC(C)(C)C (configuration not stated),12.2%
13,Cc1cc(Oc2ccc(C(F)(F)F)cc2[N+](=O)[O-])c2c3c(c(=O)oc2c1)CCC3,-1.9%
14,C/C(=N\N1CCCCC1c1cccnc1)c1c(O)n(C2CCCCC2)c(=S)[nH]c1=O (configuration not stated),5.8%
15,O=C1NC(=S)N(c2ccc(Br)cc2)C(=O)/C1=C/N1CCN(C(=O)c2ccco2)CC1,25.8%
16,Cc1cccc2c1=NC(=O)/C(=C/c1c(O)[nH]c(=O)[nH]c1=O)C=2,-7.2%
17,O=c1[nH]c(=S)n(C2CC2)c(O)c1/C=N/Nc1ccccc1,-61.8%
18,CCn1cc(CN2CCCC(C(=O)c3cccc(OC)c3)C2)c(C)n1 (configuration not stated),13%
19,CN(C)c1cccc2c(C#N)ccc(N(C)C)c12,82% (active)
20,O=C1C2CCN(CC2)C1Cc1ccccc1O (configuration not stated),-6.7%
21,COc1cccc(NP(=O)(Oc2ccc(Cl)cc2)Oc2ccc(Cl)cc2)c1,18.7%
22,Cc1ccc2c(c1)=C/C(=C\c1c(O)[nH]c(=S)[nH]c1=O)C(=O)N=2,21.3%
23,Cn1c(O)c(C=NC2CCCCCC2)c(=O)[nH]c1=S,6.6%
24,CCc1ccc(N2C(=O)NC(=O)C(CCc3ccncc3)(CCc3ccncc3)C2=O)cc1,4.9%
25,CNC(=O)OCc1n(C)cc[n+]1C,20.7%
26,COc1ccc(CC2c3cc(OC)c(OC)cc3CCN2C)cc1O (configuration not stated),-2.1%

row,Structure (SMILES),inhibition
1,Oc1ccc(/C=N/NP(=S)(c2ccccc2)c2ccccc2)c(O)c1O,62.4% (active)
2,C[C@]12CC[C@@H]3c4ccc(O)c(O)c4CC[C@H]3[C@@H]1CC[C@@H]2O,75.9% (active)
3,CCN(CC)CCCN=Cc1c(O)n(CCc2ccc(OC)c(OC)c2)c(=O)[nH]c1=O,-10.4%
4,CCOC(=O)C1=C(C)OC(N)=C(C#N)C12C(=O)N(C)c1ccccc12 (configuration not stated),5.2%
5,C=CCN1C(=O)/C(=C/c2cc(C)n(-c3cccnc3)c2C)C(=O)NC1=S,50.2% (active)
6,O=C(CNC(=O)c1cccc(Cl)c1)Nc1ccc(Br)cc1C(=O)c1ccccc1,17.1%
7,C#CCN1C(=O)C2(C(C#N)=C(N)OC(C)=C2C(=O)OCc2ccccc2)c2ccccc21 (configuration not stated),51.6% (active)
8,c1ccc(CCn2nnnc2CN2CCC(n3nnc4ccccc43)CC2)cc1,-11.1%
9,CCOC(=O)C(NC(=O)C(Cc1ccc(N(CCCl)CCCl)cc1)NC(C)=O)C(C)C (configuration not stated),-44.3%
10,O=C1C=Cc2ccccc2C1=O,79.1% (active)
11,COc1cccc(N2C(=O)NC(=O)C3(Cc4cc(C)ccc4N(C)C3)C2=O)c1 (configuration not stated),-37%
12,CC12CCC(=O)C=C1CCC1C2CCC2(C)C(O)CCC12 (configuration not stated),-6.1%
13,Oc1ccc(CC2CC3CCN2CC3)cc1O (configuration not stated),52.7% (active)
14,Cc1ccc(NC2=NCCCS2)c(C)c1C,12.6%
15,Cc1cc(/C=C2/C(=O)NC(=O)N(C)C2=O)c(C)n1-c1ccccc1,2.6%
16,CCOC(=O)c1c(C)n(Cc2ccccc2)c2ccc(OCC(O)Cn3nc(C)cc3C)cc12 (configuration not stated),16.3%
17,CN1CCN(c2c(N)c(=O)oc3ccccc23)CC1,0.6%
18,CCOP(=O)(C#CC(C)(C)C)C(C)(O)c1ccccc1 (configuration not stated),3.1%
19,Cc1ccsc1C(=O)C1CCCN(Cc2cnn(C)c2)C1 (configuration not stated),9.3%
20,Cc1cc(C=C2C(=O)N(C)C(=S)N(C)C2=O)c(C)n1-c1cccnc1,59.6% (active)
21,Cc1cccc(N2C(=O)/C(=C/N3CCN(C(=O)c4ccco4)CC3)C(=O)NC2=S)c1,55.5% (active)
22,Cn1c(O)c(C(=O)c2ccccc2)c(=O)n(C)c1=O,-12.2%
23,Cc1cc(N2C(=O)CC(N3CCC(n4c(=O)[nH]c5ccccc54)CC3)C2=O)no1 (configuration not stated),6.9%
24,Oc1ccccc1/C=N/NP(=S)(c1ccccc1)c1ccccc1,6.9%
25,O=C(N/N=C/c1c(O)n(C2CC2)c(=S)[nH]c1=O)c1ccccc1O,60.8% (active)
26,COc1cc2c(cc1O)C[C@H]1NCCc3cc4c(c-2c31)OCO4,6.6%

row,Structure (SMILES),inhibition
1,CC(C)(C)c1ccc(S(=O)(=O)N2CC3CC(C2)c2cccc(=O)n2C3)cc1 (configuration not stated),-3.5%
2,O=C1c2ccccc2C(=O)N1Cc1nc2ccccc2c(=O)n1-c1ccccn1,-3%
3,CCN(CC)c1ccc(N=Cc2c(O)n(CCC3=CCCCC3)c(=O)[nH]c2=O)cc1,24.6%
4,CCCCc1nc(N2CCNCC2)c(C#N)c2c1CSC(C)(C)C2,3.9%
5,O=C1CC(=O)N(c2cccc(Cl)c2)C(=O)N1,0.2%
6,Cc1nc2cc(C(F)(F)F)ccc2n1C1CCN(Cc2nnnn2Cc2cccs2)CC1,9.2%
7,CC(=O)Nc1ccccc1C(=O)OCc1ccc(F)cc1,1.8%
8,CNC(C(=O)c1ccccc1)C(OC)c1ccc(C)cc1 (configuration not stated),-37.6%
9,Cc1ccc2c(c1)=C/C(=C\c1c(O)[nH]c(=O)[nH]c1=O)C(=O)N=2,65% (active)
10,C=CCN1C(=O)/C(=C/c2cc(C)n(-c3ccccn3)c2C)C(=O)NC1=S,-25.6%
11,COc1ccc(C2=NCC(=O)N(CC(=O)NCc3ccco3)c3sc4c(c32)CCCC4)cc1,4.5%
12,O=C(NC(=O)N1CCC2(CC1)OCCO2)c1ccc(Cl)cc1,10.2%
13,O=C(NC1(C(F)(F)F)Oc2ccccc2O1)N1CCC2(CC1)OCCO2,32.9%
14,CS(=O)(=O)N1CCN(C(=N)N[N+](=O)[O-])CC1,-5.1%
15,CCCCCCOc1ccc(CN2CCN(CCO)CC2)cc1,-11.3%
16,Cc1ccnc(-n2c(C)cc(C=C3C(=O)N(C)C(=S)N(C)C3=O)c2C)c1,23.1%
17,O=C1C(=O)c2cccc3cccc1c23,17.2%
18,CN1CCc2nc(N)c(C#N)c(-c3ccccc3)c2C1,2.3%
19,CCCCC(=O)N/N=C/c1c(O)n(C2CC2)c(=S)[nH]c1=O,20.6%
20,Cc1ccc(N2C(=O)/C(=C/N3CCN(C(=O)c4ccco4)CC3)C(=O)NC2=S)cc1C,37.6%
21,O=C(NC1(C(F)(F)F)Oc2ccc(Cl)cc2O1)N1CCC2(CC1)OCCO2 (configuration not stated),79.1% (active)
22,COCCOC(=O)c1c(N)n(Cc2ccccc2)c2nc3ccccc3nc12,14.3%
23,CCOC(=O)c1c(C)n(Cc2ccccc2)c2ccc(OCC(O)CN3C(=O)CNC3=O)cc12 (configuration not stated),60.1% (active)
24,Nc1ccc(Cl)cc1C(=O)c1ccccc1Cl,5.4%
25,COc1cccc(N2CCN(Cc3cccc(Cl)c3)CC2)c1,9.6%
